The results in this text go back to ChEMBL document CHEMBL4513135, “CO-ADD screening of IQOG CSIS (Spain) compounds”.

In one assay the test system is Staphylococcus aureus. As to conditions: Concentration 32 ug.mL-1, ASSAY_TEST Inhibition of Bacterial Growth, detection method Absorption (OD600), MEDIA CAMHB, plate type 384well, NBS, CORNING #3640, time 18 hr.
In the next assay the test system is Escherichia coli. Particulars: Concentration 32 ug.mL-1, ASSAY_TEST Inhibition of Bacterial Growth, detection method Absorption (OD600), MEDIA CAMHB, plate type 384well, NBS, CORNING #3640, time 18 hr.

“And” between values parts separate entries of the source, which are not always exact repeats. Equal values may be shown once. Entries with a potency or affinity are not part of this list.

The term Inhibition denotes the relative decrease from the control value, in per cent. Regarding `N#C/C(=C\c1ccccc1)C(=O)c1ccccc1`, the Inhibition in the assay with Staphylococcus aureus is on record as 10.5%; with Escherichia coli, 8.34%.
On the same counts, the results for `Cc1ccc(CNNC(=O)c2c[nH]c3ccccc23)cc1` are -8.4% and -3.7%.
For `N#Cc1c(Cl)nc(Cl)c(C#N)c1-c1ccccc1`, in that order: 37.97% and -3.96%.
For `Nc1c2c(nc3c1C(c1ccc([N+](=O)[O-])cc1)c1ccc4ccccc4c1O3)CCCC2` (centres undefined), in that order: -9.37% and -12.22%.
Regarding `Cc1nc(Nc2ccccc2)c2c(C)nn(-c3ccccc3)c2n1`, the Inhibition with Staphylococcus aureus came to 15.21%; in the assay on Escherichia coli, 8.02%.
As for `N#Cc1c(NC2CCC(Cc3ccccc3)CC2)nc(NC2CCN(Cc3ccccc3)CC2)c(C#N)c1-c1ccccc1` (centres undefined), the Inhibition in the assay on Staphylococcus aureus is 4.21%; in the assay with Escherichia coli it was -8.77%.
Turning to `CC1Cc2c(Br)nc3nc4c(c(N)c3c2NC1=O)CCCC4` (centres undefined), the Inhibition in the assay on Staphylococcus aureus is listed as 27.55%; in the assay with Escherichia coli, -12.78%.
In the case of `COc1cc(C=NNC(=O)Cc2c[nH]c3ccccc23)ccc1O`, the Inhibition in the assay with Staphylococcus aureus is reported as 8.14%; in the assay on Escherichia coli, -0.45%.
On to `C/C(Cc1ccccc1)=N\NC(=O)c1c[nH]c2ccccc12`, for which the Inhibition in the assay with Staphylococcus aureus was found to be 5.98%; in the assay with Escherichia coli, 14.48%.
For `N#Cc1cc2c(N)c3c(nc2nc1N1CCCCC1)CCCC3`, in that order: 29.29% and 3.13%.
For `CN(N=O)C(=O)NC1(C(=O)O)CC1c1ccccc1` (centres undefined), the Inhibition amounted to 15% in the assay on Staphylococcus aureus and 11.14% in the assay with Escherichia coli.
On the same counts, the results for `C#CCNC(=O)c1cc2cc(OCCCC3CCN(Cc4ccccc4)CC3)ccc2[nH]1` are 18.56% and -12.4%.
On the same counts, the results for `CCOC(=O)c1cc(C#N)c(N)nc1C` are 8.2% and -11.35%.
For the compound `N#CC1=C(N)Oc2c(ccc3ccccc23)C1c1c(Cl)cccc1Cl` (centres undefined), the Inhibition was 8.27% in the assay on Staphylococcus aureus and 6.46% in the assay on Escherichia coli.
On the same counts, the results for `Cn1ccnc1C1c2c(nc3c(c2N)CCC3)Oc2ccc3ccccc3c21` (centres undefined) are 25.1% and -9.44%.
On the same counts, the results for `c1ccc(-c2nc3c4cnn(-c5ccccc5)c4ncn3n2)cc1` are 14.04% and 8.07%.
For `COc1ccc(C2c3ccc4ccccc4c3OC(=NBr)C2(Br)C#N)cc1OC` (centres undefined), in that order: 21.78% and -14.95%.
Regarding `C#CCN(C)c1nc(Cl)c(C#N)c(-c2ccccc2)c1C#N`, the Inhibition in the assay with Staphylococcus aureus is on record as 13.59%; with Escherichia coli, -10.42%.
Regarding `N#CC1(Br)C(=N)Oc2ccc3ccccc3c2C1c1ccccc1` (centres undefined), the Inhibition in the assay on Staphylococcus aureus (32 ug/mL) is 27.29% and 36.87%; in the assay with Escherichia coli (32 ug/mL) it was -8.37% and -7.39%.
`C#CCn1c(N)c(C#N)c2cc(O)ccc21`: the values for the Inhibition in the assay with Staphylococcus aureus and in the assay on Escherichia coli were 28.27% and -2.03%, respectively.
For `Cc1ccc2[nH]c(=O)c(C=O)cc2c1`, in that order: 3.11% and -7.4%.
Take `N#CC1=C(Cl)Oc2c(ccc3ccccc23)C1c1ccc([N+](=O)[O-])cc1` (centres undefined): the Inhibition in the assay with Staphylococcus aureus was 7.21%; in the assay with Escherichia coli it was -24.25%.
For `Cc1ccc(C2CC2(N)C(=O)O)cc1.Cl` (centres undefined), in that order: 8.71% and 6.19%.
On the same counts, the results for `O=Cc1c(-c2ccc(Br)cc2)nc2ccccn12` are 3.95% and 9.28%.
Turning to `Cl.N#Cc1c(Cl)nc(N)nc1NCCO`, the Inhibition was -0.92% in the assay with Staphylococcus aureus and -1.11% in the assay on Escherichia coli.
On the same counts, the results for `O=C(N[C@H]1CC[C@H](O)CC1)c1ccccc1` are 23.34% and -10.8%.
On the same counts, the results for `COc1cccc(C2c3c(nc4c(c3N)CCCC4)Oc3ccc4ccccc4c32)c1` (centres undefined) are 4.84% and -1.02%.
On the same counts, the results for `Cc1ccccc1-c1c(C=N)c(N)nc2c1S(=O)(=O)OC2(C)C` are 11.29% and 8.66%.
In the case of `Cc1n[nH]c2c1C(c1ccc([N+](=O)[O-])cc1)C(C#N)=C(N)O2` (centres undefined), the values for the Inhibition in the assay with Staphylococcus aureus and in the assay on Escherichia coli were 4.71% and 12.5%, respectively.
For `NNC(=O)C1(NC(=O)c2ccccc2)CC1c1cccc(O)c1` (centres undefined), in that order: 12.61% and 5.57%.
On the same counts, the results for `CCOC(=O)C1=C(C)OC(N)=C(C#N)C1c1ccccc1` (centres undefined) are 25.42% and -7.58%.
On the same counts, the results for `Cc1nc2c3cnn(-c4ccccc4)c3ncn2n1` are 15.5% and 11.4%.
For `Cl.N#Cc1cc(C#N)c(N2CCCC2)nc1Cl`, the figures for the Inhibition with Staphylococcus aureus and in the assay with Escherichia coli were 37.39% and -6.69%, respectively.
For `COC1=C(C#N)C(c2ccccc2)C(C=O)=C(Cl)N1` (centres undefined), in that order: 40.42% and -6.81%.
As for `COc1ccc(-c2cc(-c3cc4ccc(F)cc4nc3Cl)cc(=O)[nH]2)cc1`, the Inhibition is on record as 24.97% in the assay with Staphylococcus aureus and -19.12% in the assay on Escherichia coli.
On the same counts, the results for `O=C(NN=Cc1c[nH]c2ccccc12)c1cccc2ccccc12` are 15.12% and 10.09%.
For `C#CCNc1nc(N)c(C#N)cc1C#N`, in that order: -1.17% and -11.19%.
For `C=CCNc1[nH]c2ccc(O)cc2c1C#N`, in that order: 32.95% and -4.66%.
As for `Cc1cnc(NC(=O)OC(C)(C)C)c(Br)c1`, the Inhibition in the assay on Staphylococcus aureus is recorded as 34.57%; in the assay with Escherichia coli, -15.12%.
On the same counts, the results for `Nc1ccccc1C(=O)N/N=C/c1c[nH]c2ccccc12` are 7.31% and 5.27%.
Regarding `CC(=O)Nc1n[nH]c2nc(N)c(C#N)c(-c3ccccc3)c12`, the Inhibition in the assay with Staphylococcus aureus was found to be 38.27%; with Escherichia coli, 1.16%.
On the same counts, the results for `O=C(N/N=C/c1c[nH]c2ccccc12)c1ccc(Cl)cc1` are 3.32% and 9.43%.
